# Measured values as given in PubChem BioAssay (NCATS).
# Several values for one entry are separate records, joined by “and”; a condition that tells them apart may be missing. Identical values can stand only once. Results filed as inconclusive are left out. Entries that show only a call come without a potency. Activity calls are given as the source filed them. Unless noted, the call rests on the fitted dose curve; in most records, active means well fitted curve in the direction sought with a large enough effect; inconclusive means small, poorly fitted or top-dose-only effect, or another doubt; inactive means no such curve, though single readings can be large; an effect the other way counts as inactive or inconclusive.
# Legend:
# [1] = qHTS Assay for Lipid Storage Modulators (AID 1519; calls by dose curve); conditions: Drosophila S3 cells, BODIPY lipid droplet/cell ratio, laser cytometry, cells loaded with oleic acid
# Procedure, shortened: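 Cells seeded at 5,000 per well were treated with compounds over a concentration series and loaded with oleic acid (400 uM, as added). Lipid droplet fluorescence (488 nm excitation, 500-530 nm channel) was read by laser-scanning cytometry and normalized to 20 uM Triacsin C.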
# [2] = biological target: DNA repair nuclease/redox regulator APEX1 (Homo sapiens) (UniProt P27695); test: qHTS Validation Assay for Inhibitors of the Human Apurinic/apyrimidinic Endonuclease 1 (APE1) (AID 1705;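 further: TAMRA fluorescence gain over two minutes as APE1 cuts a quenched THF abasic duplex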); conditions: purified APE1 endonuclease activity, fluorescence, titration; series mostly up to 57.1 µM
# Procedure, shortened: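 Activity read as rising fluorescence (598 nm emission, 525 nm excitation) from incision of a TAMRA/BHQ-2 duplex carrying a THF abasic site (50 nM). Compound and enzyme sat 15 min at RT before substrate start; signal change between first and third 60-s reads.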
# [3] = Counterscreen for APE1 Inhibitors: Fluorescent Dye Displacement Validation Assay (AID 1707); conditions: fluorescent dye displacement from DNA; series mostly up to 57.1 µM
# Procedure, shortened: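 Reaction mixture of 250 nM Thiazole Orange and 50 nM double-stranded abasic-site DNA was dispensed, compounds were pin-transferred, and fluorescence was read at endpoint (480 nm ex, 540 nm em). Reduced fluorescence indicated dye displacement by DNA binding.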
# [4] = biological target: Endonuclease 4 (Escherichia coli (strain K12)) (UniProt P0A6C1); test: Counterscreen for APE1 Inhibitors: qHTS Validation Assay for Inhibitors of Endonuclease IV (AID 1708); conditions: E. coli endonuclease IV, DNA cleavage fluorescence; series mostly up to 57.1 µM
# Procedure, shortened: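 The reaction buffer contained 50 mM Tris-HCl pH 7.5, 50 mM NaCl, 2 mM MgCl2, 1 mM DTT and 0.01% Tween-20. Incision of a 50 nM fluorophore/quencher THF substrate by 2 nM enzyme was measured kinetically.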
# [5] = qHTS for differential inhibitors of proliferation of Plasmodium falciparum line GB4 (AID 1816); conditions: Potency: Plasmodium falciparum GB4 proliferation inhibition; series mostly up to 28.7 µM;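 further: parasite growth measured after 72 h incubation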; further: potency means the concentration at half of the fitted maximal effect
# [6] = qHTS for differential inhibitors of proliferation of Plasmodium falciparum line 3D7 (AID 1876); further: potency means the concentration at half of the fitted maximal effect; conditions: P. falciparum 3D7 proliferation inhibition; series mostly up to 28.7 µM
# [7] = qHTS for differential inhibitors of proliferation of Plasmodium falciparum line D10 (AID 1877); conditions: series mostly up to 28.7 µM;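 further: parasites grown with compound for 72 h before DNA staining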; further: potency means the concentration at half of the fitted maximal effect
# [8] = biological target: alpha-glucosidase (Oryza sativa, rice) (UniProt Q653V4); test: Counterscreen for Glucocerebrosidase Inhibitors: qHTS Assay for Rice alpha-Glucosidase at pH 5.0 (AID 997); conditions: rice alpha-glucosidase enzyme activity; series mostly up to 76.9 µM
# Procedure, shortened: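 Endpoint fluorogenic assay at pH 5.0: compounds (0.7 nM to 77 uM) titrated against 4 nM rice enzyme and 400 uM 4-MU-alpha-glucoside for 20 min at room temperature; NaOH/glycine stop, read ex 365/em 440 nm, Hill-fitted AC50.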
# [9] = qHTS for differential inhibitors of proliferation of Plasmodium falciparum line 7G8 (AID 1815); conditions: Plasmodium falciparum 7G8 proliferation inhibition; series mostly up to 28.7 µM;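 further: parasite growth measured after three days of incubation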; further: potency means the concentration at half of the fitted maximal effect
# [10] = measured here: cell count channel max response
# [11] = measured here: lipid channel max response
# DNA repair nuclease/redox regulator APEX1 (Homo sapiens), sequence (P27695 whole entry, looked up): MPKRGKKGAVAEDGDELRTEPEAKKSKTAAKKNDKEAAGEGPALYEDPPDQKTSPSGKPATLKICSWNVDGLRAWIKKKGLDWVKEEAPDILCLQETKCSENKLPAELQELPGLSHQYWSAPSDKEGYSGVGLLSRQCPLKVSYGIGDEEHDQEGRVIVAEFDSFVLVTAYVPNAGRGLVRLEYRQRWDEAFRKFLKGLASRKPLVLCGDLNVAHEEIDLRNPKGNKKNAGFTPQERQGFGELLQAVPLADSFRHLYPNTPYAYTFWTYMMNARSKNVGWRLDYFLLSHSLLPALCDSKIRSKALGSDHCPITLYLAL
SMILES,"activity change, negative = inhibition ([1]; at 57.5 µM (top of the series))","max response [1, 10]","max response [1, 11]",Potency [2],outcome [3],Potency [4],Potency [5],Potency [6],Potency [7],outcome [8],"activity change, negative = inhibition ([1]; at 25.7 µM (top of the series))",Potency [9]
OC(CCN1CCCCC1)(c1ccccc1)C1CCCCC1 (stereo not drawn),1.74% (inactive),-10.4%,-6.71%,inactive,inactive,inactive,10 µM (active),10 µM (active),12.6 µM (active),–,–,–
O=C1NCN(c2ccccc2)C12CCN(CCCC(c1ccc(F)cc1)c1ccc(F)cc1)CC2,–,-19.4%,-26.6%,inactive,inactive,–,8.91 µM (active),2 µM (active),10 µM (active),inactive,-8.24% (inactive),4.47 µM (active)
CC(C)[N+](C)(CCOC(=O)C1c2ccccc2Oc2ccccc21)C(C)C,–,-9.66%,-8.2%,–,inactive,–,10 µM (active),3.98 µM (active),11.2 µM (active),inactive,0.9% (inactive),12.6 µM (active)
C[N+](C)(C)CCOC(N)=O,–,10.4%,11.4%,inactive,inactive,–,inactive,inactive,inactive,inactive,1.99% (inactive),inactive
C[N+](C)(C)CCCCCCCCCC[N+](C)(C)C,–,-13.2%,-14.8%,–,inactive,–,–,–,–,inactive,-3.64% (inactive),–
CCN(CC)CCNC(=O)c1ccc(NC(C)=O)cc1,5.92% (inactive) and 1.04% (inactive),-2.69% and -11.3%,6.2% and -12.1%,inactive,inactive,inactive,inactive,inactive,inactive,inactive,–,inactive
NC(Cc1ccc(Cl)cc1)C(=O)O (stereo not drawn),7.45% (inactive),16.7%,25.4%,inactive,inactive,–,inactive,inactive,inactive,–,–,inactive
CCNC(=O)N1CCN(CCCC(c2ccc(F)cc2)c2ccc(F)cc2)CC1,-0.161% (inactive),-45.7%,-48.7%,inactive,inactive,–,1.12 µM (active),0.891 µM (active),2.51 µM (active),inactive,–,1.58 µM (active)
CO[C@@]1(NC(=O)CSCC#N)C(=O)N2C(C(=O)O)=C(CSc3nnnn3C)CS[C@@H]21,0.161% (inactive),-28.1%,-28.4%,inactive,inactive,–,inactive,inactive,inactive,–,–,inactive
NC/C=C/C(=O)O,6.98% (inactive),5.6%,13.9%,inactive,inactive,–,inactive,inactive,inactive,–,–,inactive
COc1ccc(CN(CCN(C)C)c2ccccn2)cc1,2.66% (inactive) and 4.86% (inactive) and -0.667% (inactive),5.42% [middle of 4 runs],–,inactive,inactive,inactive,8.91 µM (active),inactive,inactive,inactive,1.57% (inactive),–
C=CCc1ccccc1OCC(O)CNC(C)C (stereo not drawn),0.138% (inactive),11.7%,12.4%,inactive,inactive,–,1.58 µM (active),10 µM (active),12.6 µM (active),–,–,3.55 µM (active)
CCCN(CCC)CCc1cccc2c1CC(=O)N2,5.49% (inactive),9.72%,11.6%,–,inactive,inactive,inactive,inactive,inactive,inactive,–,inactive
CCN1CCc2nc(N)oc2CC1,0.659% (inactive),-8.22%,-7.55%,inactive,inactive,inactive,inactive,inactive,inactive,inactive,–,inactive
CN1CCN(CC(=O)N2c3ccccc3C(=O)Nc3cccnc32)CC1,2.91% (inactive) and 6.38% (inactive) and 1.02% (inactive),–,–,–,–,–,–,–,–,–,1.33% (inactive),–
